Measured potencies and affinities stand elsewhere. Calls of active or inactive are those of the source. The rule behind the calls is not given here.
Assay: toxicity toward HepG2 hepatoma cells – cell-based, dry powder samples, cytotoxicity control, dose response (AID 720568)
Details: plate reader; series mostly up to 15 µM

Compound	outcome
COc1ccc(CSc2nnc(-c3ccccc3)o2)cc1	inactive
c1ccc(CSc2nnc(-c3ccccc3)o2)cc1	inactive
